Test results from PubChem BioAssay AID589 (National Center for Advancing Translational Sciences (NCATS), 2007).
Screen size: about 59,000 compounds; about 6,200 (11%) were called active. Inconclusive results (about 9%) are left out. No stated cut-off is given here; in the data, active means max dye-equivalent concentration above about 10 nM; inconclusive means mostly about 1.1 nM to 9.6 nM; inactive means weaker than that. Many of the other results were omitted from the sample, so actives are more common in it than they were.

assay: qHTS Assay for Spectroscopic Profiling in 4-MU Spectral Region; conditions: compound autofluorescence, 340/450 nm, 4-MU equivalents; active compounds read high
Procedure, shortened: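 Intrinsic fluorescence at 340/450 nm (ex/em) was read after 15 min at room temperature in pH 8.0, 100 mM Tris. Each compound concentration expressed as 4-MU-equivalent concentration from a six-point 4-MU standard series on each plate.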

| SMILES | max dye-equivalent concentration |
| --- | --- |
| COCCn1c(-c2ccc(OC)c(OC)c2)nc2ccccc21 | inactive |
| Cc1nn(C)c(C)c1S(=O)(=O)N1CCc2ccccc21 | inactive |
| CCn1c(SCC(=O)NCC2CCCO2)nc2cc(S(=O)(=O)N3CCCCC3)ccc21 (configuration not stated) | inactive |
| CC(=O)N=c1ncn(CC(COC(C)=O)OC(C)=O)c2nc[nH]c12 (configuration not stated) | inactive |
| CCOC(=O)N1CCN(C(=O)CNC(=O)Cc2ccc(Cl)cc2)CC1 | inactive |
| CC(=O)c1cccc(NC(=O)N2CCCC2C(=O)NCCC(C)C)c1 (configuration not stated) | inactive |
| C=CCNc1nc(C)nc(OC)n1 | inactive |
| CCC[C@H]1C(=O)N2C(N(C)C)=Nc3ccc(C)cc3N2C1=O | inactive |
| Cc1noc(C)c1C(=O)OCC(=O)/C=C1\N(C)c2ccccc2C1(C)C | 150 nM (active) |
| CCC(=O)Nc1ccc2c(c1)nc(CCN1CCN(C)CC1)n2C | inactive |
| CNc1nc(-c2ccccc2OC)nc2ccccc12 | inactive |
| CCOC(=O)CSc1nnc(NC(=O)c2cccc(S(=O)(=O)N3CCCC3)c2)s1 | inactive |
| COc1ccc(N(C(=O)c2cccnc2)S(=O)(=O)c2ccc3c(c2)n(C)c(=O)n3C)cc1 | inactive |
| Nc1nnnn1/N=C/c1cccs1 | inactive |
| CC(C[N+](C)(C)C)OC(N)=O (configuration not stated) | inactive |
| CC(C)C(=O)N1c2ccccc2NC2=C(C(=O)CCC2)C1c1ccc(N(C)C)cc1 (configuration not stated) | inactive |
| COC(=O)c1cc(NC(=O)CN2CCC(C(N)=O)(N3CCCCC3)CC2)cc(C(=O)OC)c1 | inactive |
| COC(=O)c1ccc2c(c1)S(=O)(=O)NC(=NCCCN1CCOCC1)S2 | inactive |
| Cc1cc(C(=O)CC#N)c(C)n1CC(F)(F)F | inactive |
| CC(C)NC(=O)N1CCCC2(CCN(C(=O)c3cccn3C)CC2)C1 | inactive |
| Cc1nc2cnc(N3CCNCC3)nc2n(CCc2ccccc2)c1=O | 49 nM (active) |
| COc1ccc(-n2ncc3c(N4CCCc5ccccc54)ncnc32)cc1 | 39 nM (active) |
| Nc1nonc1-c1noc(-c2ccc(Br)o2)n1 | inactive |

| SMILES | max dye-equivalent concentration |
| --- | --- |
| O=C(NC1CCCCC1)C1c2ccccc2C(=O)N1Cc1ccco1 (configuration not stated) | inactive |
| Cc1nc2cnc(N3CCN(C)CC3)nc2n(CCC#N)c1=O | inactive |
| O=C(Nc1cc(N2CCOCC2)ncn1)NC1(C(F)(F)F)Oc2ccc(Cl)cc2O1 (configuration not stated) | inactive |
| COc1ccc(C2CC(c3ccc(C)cc3)Nc3nc(N)nn32)cc1 (configuration not stated) | 2500 nM (active) |
| CC[C@]1(O)C[C@@H]2CN(CCc3c([nH]c4ccccc34)[C@@](C(=O)OC)(c3cc4c(cc3OC)N(C)[C@H]3[C@@](O)(C(=O)OC)[C@H](OC(C)=O)[C@]5(CC)C=CCN6CC[C@]43[C@@H]65)C2)C1 | 47 nM (active) |
| CC(C)CCNC(=O)C1CCCN(S(=O)(=O)c2ccc(F)cc2)C1 (configuration not stated) | inactive |
| O=C(c1cccc2ccccc12)N1CCN(c2ccccc2F)CC1 | inactive |
| CC(C)Cc1ccc(S(=O)(=O)N2CCN(C(=O)c3ccco3)CC2)cc1 | inactive |
| O=C(c1csnn1)N1CCC2(CCN(Cc3nccs3)CC2)CC1 | inactive |
| O=C(NC(=O)c1ccc(Cl)c(Cl)c1)OC1CCS(=O)(=O)C1 (configuration not stated) | inactive |
| COCC(C)NC(=O)c1ccc(Cl)c(Cl)c1 (configuration not stated) | inactive |
| Cc1cnc(CNc2cc(-c3c(C)noc3C)ncn2)cn1 | 18 nM (active) |
| O=c1[nH]c(=O)n(Cc2ccco2)c2c1C(C(F)(F)F)(C(F)(F)F)N=C(c1ccco1)N2 | 18 nM (active) |
| CNc1cc(-c2c(C)noc2C)ncn1 | inactive |
| COc1ccc(-c2nn(-c3ccccc3)cc2C(=O)Nc2nc(CC(C)=O)ns2)cc1 | inactive |
| Cc1nc2cnc(N3CCNCC3)nc2n(Cc2ccc(F)cc2)c1=O | 98 nM (active) |
| O=C(CC1Nc2ccccc2NC1=O)Nc1ccccc1 (configuration not stated) | 89 nM (active) |
| COc1cc2nc(N3CCN(C(=O)[C@@H]4CCCO4)CC3)nc(N)c2cc1OC | 890 nM (active) |
| CC(=O)OC(C)C[N+](C)(C)C (configuration not stated) | 500 nM (active) |
| O=S(=O)(c1cccs1)N1CCN(Cc2ccccc2)CC1 | inactive |
| Cc1nc2ccccc2c2oc(C(=O)NCC3CCCO3)cc12 (configuration not stated) | 12 nM (active) |
| CCOC(=O)c1ccc(NC(=O)CSc2ncccn2)cc1 | inactive |
| O=C(c1cccc(F)c1)N1CCC2(CCCN(Cc3ccncc3)C2)CC1 | inactive |

| SMILES | max dye-equivalent concentration |
| --- | --- |
| CCSc1nc(C)nc2c1oc1ccccc12 | inactive |
| CCOc1ccc(-c2cn(S(=O)(=O)c3cccc4nsnc34)nc2N)cc1 | inactive |
| Cc1ccc(C(c2nnnn2C(C)(C)C)N2CCc3ccccc3C2)cc1 (configuration not stated) | inactive |
| Cc1cc(C)nc(N(C#N)CC(=O)Nc2ccccc2)n1 | inactive |
| CCCC(=O)NC(C)C(c1cccs1)N1CCN(c2ccccc2)CC1 (configuration not stated) | inactive |
| COc1cccc(Nc2ncc3ncc(=O)n(C4CC4)c3n2)c1 | inactive |
| c1n[nH]c(NCc2ccc3c(c2)OCO3)n1 | inactive |
| O=C(Nc1c[nH]c(=O)[nH]c1=O)Oc1ccccc1 | inactive |
| Cc1cc(C)c(C)c(S(=O)(=O)Nc2ccc(O)cc2)c1C | inactive |
| COc1cc(OC)cc(C(=O)NCCSCc2ccco2)c1 | inactive |
| O=C(CN1CCOCC1)Nc1ccc(NC(=O)CN2CCOCC2)c(Cl)c1 | inactive |
| Clc1ccc(C=Nc2ccc3c(c2)Cc2ccccc2-3)c(Cl)c1 | inactive |
| Cc1cc(NC(=O)c2cc(-c3cccs3)on2)nn1Cc1ccc(Cl)cc1 | inactive |
| COc1ccc(NC(=O)N2CC3(CCN(C(=O)c4cccn4C)CC3)C2)cc1 | inactive |
| Cc1ccc(C(=O)Nc2ccccc2C(=O)NC2CCCCC2)cc1S(=O)(=O)N1CCOCC1 | inactive |
| CC12CCC(C(=O)N3CCN(c4ncccn4)CC3)(c3nc4ccccc4nc31)C2(C)C (configuration not stated) | inactive |
| CCNc1nc(SCCOc2ccccc2)nc(N(C)C)n1 | inactive |
| COc1ccc(C(=O)NCc2cn3ccccc3n2)cc1 | inactive |
| CC(=O)N(Cc1cccs1)C1CCOC(C)(C)C1 (configuration not stated) | inactive |
| NC(=O)C1CCN(C2OC(=O)c3ccccc32)CC1 (configuration not stated) | inactive |
| Cc1cccn2c(=O)c3cc(C(=O)N4COCC4(C)C)n(C)c3nc12 | 970 nM (active) |
| CCc1c(C)nc(N)n2c(SCC(=O)N3CCN(c4ccccc4)CC3)nnc12 | inactive |
| O=C(CSc1nnc(-c2ccco2)o1)NCC(=O)c1ccccc1 | inactive |

| SMILES | max dye-equivalent concentration |
| --- | --- |
| Cc1ccc(C(c2nnnn2CS(=O)(=O)c2ccc(C)cc2)N2CCC(C(N)=O)CC2)cc1 (configuration not stated) | inactive |
| O=C(NCCc1ccccn1)c1ccc(COc2ccccc2)o1 | inactive |
| Cc1nc(CNS(=O)(=O)c2cccnc2)cs1 | inactive |
| COc1ccc(C2=CC(c3cccc(OC)c3)n3nnnc3N2)cc1 (configuration not stated) | 13 nM (active) |
| OCCCNCc1ccccn1 | inactive |
| COc1ccccc1C(=O)NCCn1cc(SCC(=O)NCc2ccco2)c2ccccc21 | inactive |
| O=C(NCc1ccco1)c1cc2sccc2n1Cc1ccc(F)cc1 | inactive |
| Cc1csc(NC(=O)NC2(C(F)(F)F)Oc3ccccc3O2)n1 | 110 nM (active) |
| Cc1cccn2c(=O)c3cc(C(=O)NCc4ccccn4)n(C)c3nc12 | 190 nM (active) |
| COCCn1c(=O)c(-c2cc(F)cc(F)c2)nc2cnc(N3CCNCC3)nc21 | 350 nM (active) |
| CN(Cc1ccccc1)c1nc2c(c(=O)[nH]c(=O)n2C)n1CCSc1nc2ccccc2[nH]1 | inactive |
| Cn1c(=S)c2[nH]c(SCCCc3ccccc3)nc2n(C)c1=O | 13 nM (active) |
| CCOC(=O)C1(Cc2ccc(O)cc2)NC(c2ccccc2F)C2C(=O)N(C)C(=O)C21 (configuration not stated) | inactive |
| O=C(c1ccco1)N1CCN(CC(=O)N(C2CCCCC2)C2CCS(=O)(=O)C2)CC1 (configuration not stated) | inactive |
| CCOc1ccc(CNC(=O)C2CCC(=O)N2C2CCCC2)cc1OC (configuration not stated) | inactive |
| C=CCn1c(SCC(=O)Nc2nc3ccccc3s2)nnc1-c1ccccc1O | inactive |
| O=C(NCc1ccccn1)Nc1ccc(F)cc1 | inactive |
| CCOC(=O)c1cc(NC(=O)c2cccnc2)cc(C(=O)OCC)c1 | inactive |
| C=CCn1c(N)c(C(=O)OCC(C)C)c2nc3ccccc3nc21 | 3300 nM (active) |
| CCOC(=O)c1csc(NC(=O)c2ccc(S(=O)(=O)N3CCCC3)cc2)n1 | inactive |
| CCOCCCNC(=O)c1c[nH]c2cc(C)ccc2c1=O | inactive |
| CCCC(=O)Nc1ccc(Cl)c(NC(=O)c2ccc(Br)o2)c1 | inactive |
| CSc1nnc(-c2ccncc2)n1CCCN1CCCC1=O | inactive |

| SMILES | max dye-equivalent concentration |
| --- | --- |
| CCOc1cc(S(=O)(=O)NC2CC(C)(C)NC(C)(C)C2)ccc1F | inactive |
| COc1cc2c(cc1OC)C(c1ccncc1)CC(=O)N2 (configuration not stated) | inactive |
| COc1ccc(-n2c(SCC(=O)NCc3cccs3)nnc2-c2ccoc2C)cc1 | 23 nM (active) |
| COc1ccccc1NC(=O)C1=C(C)Nc2ncnn2C1c1ccc(C)o1 (configuration not stated) | inactive |
| COc1cc(NC(=O)N2CCOCC2)cc(OC)c1 | inactive |
| N#C/C(=C1\CCCN1)c1nc(-c2ccccc2)cs1 | inactive |
| CCOc1cc(-c2nc3cc(C)ccn3c2NCC2CCCO2)ccc1O (configuration not stated) | 68 nM (active) |
| CCOC(=O)c1c(C)[nH]c(C)c1C(=O)CSc1nc(N)cc(N)n1 | inactive |
| COCCCn1c2nc3ccccc3nc2c2c(=O)n(Cc3ccc(Cl)cc3)c(C)nc21 | 320 nM (active) |
| Cc1cc(C(=O)OCC(=O)NCc2ccco2)c(C)n1-c1ccccc1 | inactive |
| CC(C)CCNc1nc(N2CCCC2)c2c(c1C#N)CCN(C)C2 | 24 nM (active) |
| CCOC(=O)c1cc2ccccc2nc1C | inactive |
| Cc1cccc2cc(CN(Cc3cccs3)C(c3nnnn3C3CCCC3)C(C)C)c(=O)[nH]c12 (configuration not stated) | inactive |
| c1ccc(CNc2ncncc2-c2cccnc2)cc1 | inactive |
| CCc1nnc(NC(=O)c2c(O)c3c([nH]c2=O)CCCC3)s1 | inactive |
| CCOC(=O)c1c(NC(=O)CCC(=O)NCc2ccco2)sc2c1CCCC2 | inactive |
| O/N=C1\CC2(Cc3nonc31)OCCO2 | inactive |
| O=C(Nc1ccc(S(=O)(=O)N2CCCC2)cc1Cl)C1=COCCO1 | inactive |
| O=C(O)CSCc1nc2ccccc2s1 | inactive |
| O=C(Nc1ccncc1)c1c(F)cccc1F | inactive |
